Hits are enriched below; roughly 0.9% of the tested compounds scored in any of these assays.
E coli growth-1 = E. coli growth inhibition, primary screen, OD600; Escherichia coli growth, 23 h; stronger effect = lower value; OD600 absorbance (concentration not given with the values); hit rate 0.21% among 330,000;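 active = OD600 absorbance below the run mean of sample wells minus 3.6 SD, in any replicate, cut at about 0.56 in these data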
Tat export inh = E. coli Tat export inhibitors, primary screen, MC4100, TorA-mCherry reporter, fluorescence, single point; inhibition, % at 10 µM; hit rate 0.036% among 340,000; AID 488895, 2010;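 active = mean replicate inhibition at least 50% and at least half of replicates individually reaching 50%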;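 also: exported cargo escapes ClpAP degradation while cytoplasmic cargo is degraded and loses fluorescence; 0% = median of neutral control wells and 100% = median of NaSCN control wells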
phage Ecoli inh = growth loss of phage-infected E. coli, primary screen, RecBCD inhibitor project, absorbance, with phage, HTS; hit rate 0.26% among 360,000; inhibition, % at 11.9 µM; AID 651602, 2012; in the data active = inhibition above about 11%
E coli growth-2 = E. coli V3065 growth inhibition, primary screen, counter-screen for AddAB inhibitor project, absorbance, OD600. 18 h. inhibition, % at 11.9 µM. hit rate 0.27% among 330,000. AID 449728, 2010;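 active = inhibition above the campaign's mean inhibition across all tested compounds plus 3 SD, cut at about 9.9% in these data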;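 also: uninfected addAB+ strain grown without phage in ampicillin broth; 0% = DMSO wells and 100% = ciprofloxacin 0.95 µg/ml wells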
Calb FLC = C. albicans growth inhibition with fluconazole, primary screen, CaCi-2 strain, Alamar Blue fluorescence. C. albicans CaCi-2 (fluconazole-resistant clinical isolate) + fluconazole, 48 h. growth inhibition, % (test concentration not listed). hit rate 0.57% among 300,000. AID 1979, 2009;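 active = growth inhibition above about 58% in most replicates, limit read from the data, passing the limit was not always enough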;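 also: all wells also contain fluconazole at 8 µg/ml as a sub-toxic cotreatment; 0% = median of DMSO wells and 100% = median of geldanamycin control wells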
AddAB inh = growth inhibition of E. coli expressing H. pylori AddAB, primary screen, AddAB inhibitor project, absorbance; inhibition, % at 11.9 µM; hit rate 0.29% among 330,000; in the data active = inhibition above about 12%;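 also: 0% = vehicle wells of infected cells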
AddAB confirm = growth loss of phage-infected E. coli expressing H. pylori AddAB, confirmation, AddAB inhibitor project, absorbance, E. coli V3065, T4 phage, triplicate; OD; T4 phage with gene 2 nonsense mutations; shares compounds with AddAB inh; hit rate 64% among 880; inhibition, % at 11.9 µM; AID 488942, 2010;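 active = mean inhibition above a set limit taken from the earlier primary screen, cut at about 13% in these data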;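 also: higher means less bacterial growth since AddAB block lets phage replicate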
RecBCD counter = growth loss of RecBCD+ E. coli with mutant T4 phage, counter-screen for AddAB inhibitor project, absorbance, V66 E. coli; AID 488955, 2010; hit rate 73% among 880; shares compounds with AddAB inh; inhibition, % at 11.9 µM; OD growth;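 active = mean inhibition above the mean of solvent-only control wells plus 3 SD, cut at about 4% in these data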;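 also: optical density read after an 18 h incubation at 37 °C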
bact viab count = bacterial viability inhibition counter-screen, confirmation, counter-screen for AddAB inhibitor project, absorbance | AID 488956, 2010 | absorbance (AddAB counterscreen) | inhibition, % at 11.9 µM | shares compounds with AddAB inh | hit rate 35% among 880; in the data active = inhibition above about 25%
RecBCD conf = growth loss of phage-infected RecBCD+ E. coli, confirmation, RecBCD inhibitor project, absorbance, E. coli V66, T4 gene 2 phage; shares compounds with phage Ecoli inh; E. coli V66 + T4 2- phage, growth OD; inhibition, % at 11.9 µM; hit rate 45% among 890; AID 651982, 2013;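 active = mean inhibition over triplicates exceeding the hit threshold derived in the original primary screen, cut at about 11% in these data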
Ecoli viability = E. coli viability inhibition, counter-screen for RecBCD inhibitor project, absorbance, high throughput. shares compounds with phage Ecoli inh. absorbance (OD) growth. inhibition, % at 11.9 µM. hit rate 29% among 890. AID 651983, 2013; in the data active = inhibition above about 20%;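 also: E. coli strain V66 grown with compound alone and no phage infection; 0% = bacteria with DMSO vehicle only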
AddAB phage OD = growth loss of phage-infected AddAB-carrying E. coli, confirmation, counter-screen for RecBCD inhibitor project, absorbance, E. coli V3065, T4 phage; shares compounds with phage Ecoli inh; E. coli expressing H. pylori AddAB + T4 phage, OD growth; gene 2 mutant T4, recBCD-deleted host; inhibition, % at 11.9 µM; hit rate 45% among 890;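 active = mean inhibition above the solvent-only control wells' mean plus 3 SD, cut at about 22% in these data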;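 also: higher means less bacterial growth from phage killing when AddAB is blocked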
An asterisk follows results filed as active.

How did Cc1n[nH]c(=S)n(NC(=O)CC(=O)Nn2c(=S)[nH]nc(C)c2=O)c1=O do in these assays?
E coli growth-1: 0.639; Tat export inh: -0.3; phage Ecoli inh: 15.5*; E coli growth-2: 12.6*; Calb FLC: 93.3*; AddAB inh: 18.5*; AddAB confirm: 33.0*; RecBCD counter: 15.0*; bact viab count: 31.5*; RecBCD conf: 13.8*; Ecoli viability: 15.3; AddAB phage OD: 35.0*

What do the screens show for `COc1cccc(/C=N/Nc2ncnc(Cl)c2N)c1O`?
Tat export inh: 6.4; phage Ecoli inh: 29.8*; E coli growth-2: 15.3*; Calb FLC: -0.4; AddAB inh: 12.4*; AddAB confirm: 20.8*; RecBCD counter: 29.4*; bact viab count: 18.0; RecBCD conf: 27.0*; Ecoli viability: 30.3*; AddAB phage OD: 22.9*

What do the screens show for `O=C1c2ccccc2NC(c2ccc(-c3cccc([N+](=O)[O-])c3)o2)N1O` (stereo not drawn)?
E coli growth-1: 0.634; Tat export inh: -3.2; phage Ecoli inh: 22.0*; E coli growth-2: 25.1*; Calb FLC: 1.8; AddAB inh: 26.6*; AddAB confirm: 21.3*; RecBCD counter: 19.9*; bact viab count: 17.4; RecBCD conf: 9.2; Ecoli viability: 14.4; AddAB phage OD: 11.8

What do the screens show for `O=C(Nc1ccncc1)c1ccc(Cl)cc1`?
E coli growth-1: 0.672; Tat export inh: 3.9; phage Ecoli inh: -0.1; E coli growth-2: -3.6; Calb FLC: -0.7; AddAB inh: -3.9

Results for CC(=NNC(=O)C1CC1)c1cccc(NC(=O)c2cccc(Cl)c2)c1 ?
E coli growth-1: 0.695

How did C=CCn1c(=O)c(C(=O)NCCNCC)c(O)c2ccccc21 do in these assays?
E coli growth-1: 0.661; Tat export inh: -11.0; phage Ecoli inh: 3.5; E coli growth-2: -3.2; Calb FLC: 3.8; AddAB inh: -1.2

Results for Cc1ccc(/C=N\NC(=O)c2ccc(Cn3cc(Br)c([N+](=O)[O-])n3)o2)o1 ?
Tat export inh: 4.9; phage Ecoli inh: 12.5*; E coli growth-2: 27.1*; Calb FLC: 1.3; AddAB inh: 36.2*; AddAB confirm: 72.8*; RecBCD counter: 9.4*; bact viab count: 51.3*; RecBCD conf: 5.6; Ecoli viability: 8.9; AddAB phage OD: 44.0*

Results for COC(=O)C1=C(C(=O)OC)C2N(C)c3ccc(OC)cc3[C@@]23CC(C(=O)OC)N(C(=O)NCCBr)C3=N1 (stereo partly drawn) ?
E coli growth-1: 0.726

Results for NC(=S)NN=Cc1ccccc1OC(=O)/C=C/c1ccccc1 ?
E coli growth-1: 0.674

What do the screens show for `CCc1ccc(/C=C/C(=O)c2cc(Br)ccc(=O)c2O)cc1`?
E coli growth-1: 0.692; Tat export inh: -4.9; phage Ecoli inh: 13.8*; E coli growth-2: 2.9; Calb FLC: 93.8*; AddAB inh: 3.0; RecBCD conf: 9.8; Ecoli viability: 11.9; AddAB phage OD: -0.5
